Structures can show the parent of a compound that is named as a salt. ± gives the standard deviation of the averaged measurements.
Tested on: mESC LDLR-Dup GFP reporter (SpCas9 MH-deletion repair)
Assay: fraction of GFP+ cells relative to DMSO control (fold change); higher = more MH-deletion repair to in-frame LDLR (or more editing)
Settings: 2 µM; 7 days post-transfection

Row | Compound | fraction of GFP+ cells
1 | CC(C)(CNC(=O)c1cccc(-c2noc(C(F)(F)F)n2)c1)c1coc(-c2ccccc2)n1 | 0.849 ± 0.2
2 | Cc1nc(-c2cccnc2)sc1C(=O)Nc1ccccc1-c1cn2c(CN3CCOCC3)csc2n1 | 1.34 ± 0.54
3 | O=c1cc(N2CCOCC2)oc2c1ccc1ccccc12 | 0.548 ± 0.39
4 | O=C(NCCS(=O)(=O)c1ccc(C(F)(F)F)cn1)c1ccc(Cl)cc1 | 1.39 ± 0.63
5 | CN(C)/N=N/c1[nH]cnc1C(N)=O [Dacarbazine] | 1.01 ± 0.49
6 | Cc1cc(N2C[C@@H](C)N[C@@H](C)C2)ncc1-c1ccc(-c2nc3c(ccn3C)c(=O)[nH]2)cc1 | 0.927 ± 0.33
7 | O=C1C[C@@H](c2ccc(O)cc2)Oc2cc(O)cc(O)c21 [Naringenin] | 0.997 ± 0.18
8 | O=c1c(-c2ccc(O)cc2)coc2cc(O)ccc12 [Daidzein] | 0.115 ± 0.039
9 | C[C@H](NC(=O)CCc1nc2ccccc2c(=O)[nH]1)c1ccccc1 | 0.781 ± 0.051
10 | CSc1ccc(C(=O)/C=C/c2cc(C)c(OC(C)(C)C(=O)O)c(C)c2)cc1 [Elafibranor] | 1.63 ± 0.59
11 | Oc1cccc(-c2nc(N3CCOCC3)c3oc4ncccc4c3n2)c1 | 0.542 ± 0.15
12 | C[C@@H](CN1CC(=O)NC(=O)C1)N1CC(=O)NC(=O)C1 [Dexrazoxane HCl (ICRF-187, ADR-529)] | 1.05 ± 0.24
13 | COc1ccc(CC(=O)Nc2nc3c(s2)CCc2ccccc2-3)cc1OC | 1.51 ± 0.37
14 | CN1CCc2c(c3ccccc3n2Cc2ccc(C(=O)NO)cc2)C1 [Tubastatin A HCl] | 0.623 ± 0.15
15 | CC1=C(C(=O)Nc2cc3cn[nH]c3cc2F)C(c2ccc(C(F)(F)F)cc2)CC(=O)N1 (stereo not given) | 1.27 ± 0.48
16 | CC(C)[C@H](CO)Nc1nc(Nc2cccc(Cl)c2)c2ncn(C(C)C)c2n1 [Purvalanol A] | 0.716 ± 0.095
17 | CCCCCOC(=O)Nc1nc(=O)n([C@@H]2O[C@H](C)[C@@H](O)[C@H]2O)cc1F [Capecitabine] | 0.922 ± 0.39
18 | O=C(O)c1cc(I)ccc1NC(=O)[C@H](Cc1ccccc1)NCc1ccccc1 | 1.89 ± 0.36
19 | CC[C@H](CO)Nc1nc(NCc2ccccc2)c2ncn(C(C)C)c2n1 [Roscovitine (Seliciclib,CYC202)] | 1.06 ± 0.096
20 | CCN1C(=O)CNc2ncc(-c3ccc(-c4nc[nH]n4)nc3C)nc21 | 0.696 ± 0.12

Row | Compound | fraction of GFP+ cells
21 | C[C@H](Oc1cc(-c2cnn(C3CCNCC3)c2)cnc1N)c1c(Cl)ccc(F)c1Cl [(S)-crizotinib] | 0.94 ± 0.18
22 | CC(N)C12CC3CC(CC(C3)C1)C2 (stereo not given) [Rimantadine Hydrochloride] | 0.701 ± 0.034
23 | Cc1ccc(S(=O)(=O)c2ccc([N+](=O)[O-])o2)cc1 | 1.39 ± 0.46
24 | Cc1cccc(Nc2cc(Cl)nc(SCC(=O)O)n2)c1C | 1.56 ± 0.58
25 | CNCc1ccc(-c2cc(-c3nc(-c4ccc(S(=O)(=O)C(C)C)cc4)cnc3N)on2)cc1 | 0.301 ± 0.12
26 | O=C(NO)c1cccc(C(=O)NCCc2ccccc2)c1 | 0.743 ± 0.17
27 | CCCC(CCC)C(=O)O [Valproic acid sodium salt (Sodium valproate)] | 0.849 ± 0.18
28 | Cc1n[nH]c2ncc(C(=O)N3CCC[C@H]3c3ccc(Cl)cc3)cc12 | 1.35 ± 0.069
29 | CC1=C(C(=O)Nc2ccc3[nH]ncc3c2)C(c2ccc(F)cc2)NC(=O)N1 (stereo not given) | 1.53 ± 0.42
30 | O=NN(CCCl)C(=O)NC1CCCCC1 [Lomustine] | 1.11 ± 0.11
31 | O=c1c(O)c(-c2ccc(O)c(O)c2)oc2cc(O)ccc12 [Fisetin] | 1.39 ± 0.39
32 | O=c1nc(N2CCOCC2)oc2c(-c3cccc4c3sc3ccccc34)cccc12 | 0.761 ± 0.24
33 | C#CCC(Cc1cnc2nc(N)nc(N)c2n1)c1ccc(C(=O)N[C@@H](CCC(=O)O)C(=O)O)cc1 (stereo not given in full) [Pralatrexate] | 1.43 ± 0.46
34 | CCN1/C(=C/C(C)=O)Sc2ccc(OC)cc21 | 0.802 ± 0.095
35 | CCOC(=O)Nc1ccc(NCc2ccc(F)cc2)nc1N [Flupirtine maleate] | 0.989 ± 0.52
36 | CNC1CCCN(c2c(F)cc3c(=O)c(C(=O)O)cn(C4CC4)c3c2OC)C1 (stereo not given) [Balofloxacin] | 0.978 ± 0.15
37 | COc1ccc(Cn2ccc3ccc(C(=O)NO)cc32)cc1 | 0.5 ± 0.072
38 | CCN1CCN(Cc2ccc(Nc3ncc(F)c(-c4cc(F)c5nc(C)n(C(C)C)c5c4)n3)nc2)CC1 | 0.684 ± 0.039
39 | O=C(O)c1ccc2c(c1)nc(Nc1cccc(Cl)c1)c1ccncc12 [Silmitasertib (CX-4945)] | 0.655 ± 0.32
40 | Nc1nc(NC2CC2)cc(-c2cccc(Cl)c2Cl)n1 | 0.918 ± 0.2

Source: the supplement of paper PMC8387472
